Data on 40 compounds can be found in PubChem BioAssay (NCI).

Structures are written as SMILES. The panel holds about 83,000 compounds, 20% with a hit somewhere; the sample as a whole holds those more often.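 Cell lines were cultured in 96-well plates, exposed to a single compound concentration, and assessed for percent growth 48 hours later.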 Calls of active or inactive are those of the source. How the source made its calls: active means growth percent below 10; inactive means the rest.

The test system of the experiment is HCT-116 colon. In words: NCI-60 one-dose screen, 48 h (100 = growth as untreated, 0 = no growth, -100 = all killed). To be noted: 10 µM unless noted.
For the compound `COC12C=C/C(=C(/C(=O)OCc3ccncn3)C(=O)CCCCCCCCC3(OC)C=C/C(=C(/C(=O)OCc4ccncn4)C(=O)CCCCCCCC1)O3)O2`, the growth is -50.9% (active).

`CN(/C(N)=N/N=C/c1c2ccccc2cc2ccccc12)C1CCCCC1`: the growth is 15.9% (inactive). Consider `Cn1cc(-c2csc(-c3c[nH]c4ccc(Br)cc34)n2)c2ccnc(Cl)c21`, for which the growth is 49.8% (inactive). For `COC(=O)c1nc(-c2ccc(C)cc2)oc1S(=O)(=O)c1cccc(OC)c1`, the growth was 61.6% (inactive). As to `CCCCn1c(=O)[nH]c(N)c([C@@H]2c3c([nH]c(=O)n(CCCC)c3=O)Oc3ccc4ccccc4c32)c1=O`, the growth is -26.3% (active). On to `O=C(O)c1cn(C2CC2)c2cc(N3CCN(C(=O)N(c4ccccc4)c4nc(-c5ccccc5)cs4)CC3)c(F)cc2c1=O`, for which the growth was 5.04% (active). For `CCC(C)(C)C(=O)O[C@H]1C[C@@H](C)C=C2C=C[C@H](C)[C@H](CC[C@@H]3CC(SCCN)CC(=O)O3)[C@H]21` (stereo not given in full), the growth was 37.5% (inactive). The figure for `COc1cc(OC)c(NC(=O)c2cc3ccccc3cc2O)cc1Cl` is 18.1% (inactive); for `O=C(Nc1cccc2ccccc12)NC1CC1` it is 103% (inactive); for `COc1ccc(C(=O)c2cc3c(N)c(C(=O)Nc4ccc(C)cc4)sc3nc2C)cc1` it is 16.2% (inactive). The figure for `CCCCCCCCCCCCCCCCCCOc1ccccc1CC(=O)OCC[N+](C)(C)C` is 30.6% (inactive); for `C=CC[Se]C(=O)Cc1c(C)n(C(=O)c2ccc(Cl)cc2)c2ccc(OC)cc12` it is 5.41% (active); for `Cc1cc(N2CCCCC2)cc(C)c1-c1csc(NC(=O)c2ccncc2)n1` it is 20.7% (inactive). In the case of `Cc1[nH]c(C(=O)Nc2ccccc2OC2CCNCC2)c(Cl)c1Cl`, the growth was 4.55% (active).

As for `O=C(Nc1cccc(Cl)c1)Nc1cccc(Cn2c(=O)[nH]c3ccc(Oc4ncccn4)cc3c2=O)c1`, the growth is 22.9% (inactive). With `CCCCCCC12CCC(=O)N1CCc1cncn12` (stereo not given), the growth is 106% (inactive). Turning to `CCCC/C(CC)=N\NS(=O)(=O)c1ccc([N+](=O)[O-])cc1`, the growth is 99.6% (inactive). Consider `C[C@@H](CO)[C@@H]1CCC=C2CC[C@]3(C)[C@H](CC[C@@H]4[C@@]5(C)CCCNC(C)(C)[C@@H]5CC[C@]43C)[C@H]21`, for which the growth is -20.3% (active).

On to `O=C1NC2(Nc3ccccc31)C(=O)Nc1c(Cl)cc(Cl)cc12` (stereo not given), for which the growth is 98.6% (inactive). Then `CSc1nc2ccccc2cc1/C=[N+](\[O-])c1ccccc1`, with 10.4% (inactive); and `O=C(NCCNc1nccc(Nc2ccc(S(=O)(=O)Nc3ccccn3)cc2)n1)c1cccc([N+](=O)[O-])c1`, with 90.4% (inactive); and `COc1ccc(CN2c3ccccc3Sc3ccccc32)cc1F`, with 8.54% (active).

Turning to `CCCCC1=C(P(=O)(O)O)N[C@H](C(=O)O)CS1`, the growth is 96.5% (inactive). As for `Nc1ncnc2c1C(c1ccccc1)c1ccc3ccccc3c1O2` (stereo not given), the growth is 85.3% (inactive).

For the compound `O=c1c2cccc3c(N4CCCC4)ccc(c32)c2nc3ccccc3n12`, the growth is 54.7% (inactive).

Take `CCN(CC)CCCCCNc1cc(OC(=O)c2ccc(Cl)cc2)cc2cccnc12`: the growth was 83.6% (inactive). For `CSc1oc(C)nc1[P+](c1ccccc1)(c1ccccc1)c1ccccc1`, the growth is 33.4% (inactive).

`COc1ccc(-c2ccc(=O)oc2-c2cc(OC)c(OC)c(OC)c2)cc1O`: the growth is -67.4% (active). Then `C=C1CC[C@@H]2[C@](C)(COC(C)=O)[C@H](OC(C)=O)CC[C@@]2(C)[C@@H]1CC(Nc1ccc(S(=O)(=O)Nc2ncccn2)cc1)C1=CCOC1=O` (stereo not given in full), with -55% (active); and `C=CCOC(=O)Nc1cccn([C@H](Cc2ccccc2)C(=O)NCCC(C)C)c1=O`, with 109% (inactive); and `Cc1[nH]c(C(=O)Nc2ccc(C(=O)N3CCN(c4cc5c(cc4F)c(=O)c(C(=O)O)cn5C4CC4)CC3)cc2OC(C)C)c(Cl)c1Cl`, with 38.1% (inactive).

As to `CC1CCN(S(=O)(=O)c2ccc(S(=O)(=O)N3CCCC(c4nc5c(nnn5Cc5cccc(Cl)c5)c(=O)[nH]4)C3)cc2)CC1` (stereo not given), the growth is 15.1% (inactive).

With `N#Cc1c(-c2ccc(Cl)cc2)c(C#N)c2c(C#N)c(N)nn2c1N`, the growth is 96.1% (inactive). For `O=C(Nn1c2c(sc1=NC1CC1)C(=O)c1ccccc1C2=O)c1cc2ccc1CCc1ccc(cc1)CC2`, the growth was -9.1% (active). Consider `Nc1nc2ccc(-c3nc4ccc5[nH]ncc5c4c4c3CCCC4)cc2s1`, for which the growth was 91.8% (inactive).

For `CCOC(=O)c1c(NC(=O)c2ccc(Cl)cc2)sc2c(CN(C)C)c(O)ccc12`, the growth is 70.7% (inactive). On to `N#Cc1nc(-c2ccc(F)cc2)oc1S(=O)(=O)N1CCCCC1`, for which the growth was -19.4% (active).

Consider `CCOC(=O)n1ccn(C)c1=S`, for which the growth was 94.4% (inactive). `O=C(Nc1ccc(Oc2cccc(F)c2)c(Cl)c1)c1cccnc1`: the growth was 33.7% (inactive). As to `O=C1/C(=C/c2cccc(F)c2)CN(C(=O)C(Cl)Cl)C/C1=C\c1cccc(F)c1`, the growth was -82.8% (active).
